According to PubChem BioAssay AID1159580 (chemical genetic matrix, 2015):
Values joined by “and” are separate entries in the source; they are usually repeats but may differ in a detail not shown here. Equal entries are not always repeated. Screen size: about 5,500 compounds; about 2,000 (36%) were called active. About 18% were inconclusive and are not listed. Cut-off read from the data, not from the text of the source: active = normalized growth mostly below about 0.91 (no sharp cut-off); inconclusive = no clear call, values can overlap the other calls; inactive = mostly above about 0.92. Some of the results follow.

Experiment: chemical genetic growth profiling, strain panel (AID 1159580);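 note: tested at 20 µM; growth read once vehicle control cultures reached saturation at 30 °C; 1 = growth at the plate median or of vehicle wells; lower values mean less growth of the strain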
Conditions: S. cerevisiae deletion strains, growth OD

Measured: normalized growth

O=C(NCO)c1cccnc1
inactive: locus YAL013W, strain DEP1, hits give low values 0.99 | locus YAL021C, strain ccr4, hits give low values 1.02 | locus YAL026C, strain drs2, hits give low values 1.01 | locus YAL030W, strain snc1, hits give low values 1.01 | locus YBL061C, strain skt5, hits give low values 1.01 | locus YBR009C, strain hhf1, hits give low values 0.998 | locus YBR021W, strain FUR4, hits give low values 1.04 | locus YBR023C, strain chs3, hits give low values 1 | locus YBR171W, strain sec66, hits give low values 1.03 | locus YBR229C, strain ROT2, hits give low values 0.997 | locus YBR231C, strain swc5, hits give low values 1 | locus YBR279W, strain paf1, hits give low values 1.01 | locus YCL011C, strain gbp2, hits give low values 1.01 | locus YCL016C, strain dcc1, hits give low values 1.01 | locus YCL029C, strain bik1, hits give low values 0.971 | locus YCL061C, strain MRC1, hits give low values 0.999 | locus YCL069W, strain vba3, hits give low values 1 | locus YCR088W, strain abp1, hits give low values 1 | locus YDL005C, strain med2, hits give low values 1 | locus YDL035C, strain GPR1, hits give low values 0.985 | locus YDL040C, strain nat1, hits give low values 1.01 | locus YDL074C, strain BRE1, hits give low values 1 | locus YDL101C, strain DUN1, hits give low values 0.99 | locus YDL134C, strain PPH21, hits give low values 0.988 | locus YDL185W, strain tfp1, hits give low values 1.01 | locus YDL192W, strain arf1, hits give low values 0.987 | locus YDR001C, strain nth1, hits give low values 1 | locus YDR069C, strain doa4, hits give low values 0.999 | locus YDR101C, strain arx1, hits give low values 0.991 | locus YDR137W, strain rgp1, hits give low values 1.02 | locus YDR150W, strain NUM1, hits give low values 0.98 | locus YDR159W, strain sac3, hits give low values 1 | locus YDR162C, strain NBP2, hits give low values 1 | locus YDR195W, strain ref2 0.993 | locus YDR297W, strain sur2, hits give low values 1.01 | locus YDR318W, strain mcm21, hits give low values 0.978 | locus YDR334W, strain swr1, hits give low values 1.01 | locus YDR335W, strain msn5, hits give low values 1.01 | locus YDR388W, hits give low values 0.989 | locus YDR392W, strain spt3, hits give low values 0.893 | locus YDR502C, strain sam2, hits give low values 0.996 | locus YEL003W, strain gim4, hits give low values 1.01 | locus YEL037C, strain rad23, hits give low values 1.02 | locus YEL061C, strain CIN8 (second series), hits give low values 1.01 | locus YEL061C, strain CIN8, hits give low values 0.996 | locus YER015W, strain faa2, hits give low values 1 | locus YER016W, strain bim1, hits give low values 1.01 | locus YER110C, hits give low values 0.97 | locus YER111C, strain swi4, hits give low values 1 | locus YER155C, strain BEM2 (second series), hits give low values 1.01 | locus YER155C, strain BEM2, hits give low values 0.996 | locus YER167W, strain BCK2, hits give low values 0.982 | locus YFR010W, strain ubp6, hits give low values 1.01 | locus YGL078C, strain dbp3, hits give low values 0.979 | locus YGL086W, strain mad1, hits give low values 0.983 | locus YGL167C, strain pmr1, hits give low values 1.01 | locus YGL173C, strain kem1, hits give low values 1.01 | locus YGL227W, strain vid30, hits give low values 1 | locus YGL240W, strain doc1, hits give low values 0.988 | locus YGL248W, strain PDE1, hits give low values 0.994 | locus YGL253W, strain hxk2, hits give low values 1.01 | locus YGR078C, strain PAC10, hits give low values 0.995 | locus YGR135W, strain pre9, hits give low values 1.02 | locus YGR229C, strain SMI1, hits give low values 1.01 | locus YGR252W, strain gcn5, hits give low values 1.01 | locus YHR013C, strain ard1, hits give low values 0.984 | locus YHR027C, strain rpn1, hits give low values 1.01 | locus YHR030C, strain SLT2, hits give low values 0.984 and 0.995 | locus YHR079C, strain IRE1 (second series), hits give low values 0.989 | locus YHR079C, strain IRE1, hits give low values 0.992 | locus YHR094C, strain hxt1, hits give low values 0.982 | locus YHR129C, strain ARP1, hits give low values 0.994 | locus YHR142W, strain chs7, hits give low values 1.02 | locus YHR200W, strain rpn10, hits give low values 0.981 | locus YIL066C, strain RNR3, hits give low values 0.98 | locus YIL073C, strain SPO22, hits give low values 0.894 | locus YIL125W, strain kgd1, hits give low values 0.975 | locus YIR030C, strain dcg1, hits give low values 0.992 | locus YJL092W, strain hpr5, hits give low values 1.01 | locus YJL095W, strain BCK1 (second series), hits give low values 1 | locus YJL095W, strain BCK1, hits give low values 1.01 and 0.998 | locus YJL115W, strain asf1, hits give low values 1 | locus YJL129C, strain trk1, hits give low values 1.01 | locus YJL134W, strain LCB3, hits give low values 0.988 | locus YJL154C, strain vps35, hits give low values 1 | locus YJL164C, strain tpk1, hits give low values 0.998 | locus YJL166W, strain qcr8, hits give low values 1.01 | locus YJL168C, strain set2, hits give low values 0.982 | locus YJL187C, strain SWE1 (second series), hits give low values 0.982 | locus YJL187C, strain SWE1, hits give low values 1 | locus YJR043C, strain POL32, hits give low values 0.983 | locus YJR066W, strain TOR1, hits give low values 0.906
